Here are results for four compounds from PubChem BioAssay (EPA / NIEHS).

The source made the active and inactive calls. Rule for the calls: active = hit-call score of the fitted dose curve at least 0.9, where 1 is the maximum; inactive = score below 0.9.

Holding throughout (details): mRNA level, 48 h; actives raise or lower the signal
Read-out in experiment [1]: Pro-epidermal growth factor (Homo sapiens) (UniProt P01133)
As to the kind of experiment: LTEA_HepaRG_EGF: Life Technologies and Expression Analysis (LTEA) Assay for Epidermal growth factor (EGF) using HepaRG (AID 2283489). In a few lines: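 Differentiated human HepaRG cells, plated 48 h then switched to serum-free induction medium, were exposed for 48 h to test chemicals (8-point half-log series, top 100 uM, 0.5% DMSO). EGF mRNA was quantified by qRT-PCR, normalized to ACTB, GAPDH, POLR2A.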

Read-out in experiment [2]: Early growth response protein 1 (EGR1) transcription factor, EGR1 (gene 1958)
Briefly: LTEA_HepaRG_EGR1: Life Technologies and Expression Analysis (LTEA) Assay for Early growth response protein 1 (EGR1) transcription factor using HepaRG (AID 2283490). In a few lines:
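HepaRG, 48 h exposure, 8-pt half-log series from 100 uM, 0.5% DMSO vehicle; EGR1 transcript by TaqMan qRT-PCR (Fluidigm array), housekeeping-normalized; bidirectional fit relative to DMSO baseline.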

Read-out in experiment [3]: Ezrin (EZR), EZR (gene 7430)
As to the kind of experiment: LTEA_HepaRG_EZR: Life Technologies and Expression Analysis (LTEA) Assay for Ezrin (EZR) using HepaRG (AID 2283491). The method in brief:
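Read-out is EZR transcript level by qRT-PCR, normalized to three housekeeping genes and fitted bidirectionally against the DMSO control. Human HepaRG cells received test chemicals for 48 h at eight half-log concentrations up to 100 uM in 0.5% DMSO.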

Read-out in experiment [4]: Cytochrome P450 3A7 (Homo sapiens) (UniProt P24462)
Briefly: LTEA_HepaRG_CYP3A7: Life Technologies and Expression Analysis (LTEA) Assay for CYP3A7 using HepaRG (AID 2283492). In a few lines: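 HepaRG cells plated 48 h, then dosed in serum-free induction medium for 48 h at 8 concentrations (top 100 uM, half-log steps, 0.5% DMSO). CYP3A7 mRNA by qRT-PCR, normalised to ACTB/GAPDH/POLR2A; bidirectional fit versus DMSO.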

Read-out in experiment [5]: CYP3A5 (gene 1577)
As to the kind of experiment: LTEA_HepaRG_CYP3A5: Life Technologies and Expression Analysis (LTEA) Assay for CYP3A5 using HepaRG (AID 2283493). The method in brief: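 qRT-PCR read-out: CYP3A5 transcript in HepaRG lysates, housekeeping-normalized (ACTB/GAPDH/POLR2A), fitted bidirectionally against 0.5% DMSO baseline. Exposure 48 h, eight half-log concentrations up to 100 uM, duplicates.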

Read-out in experiment [6]: Fatty Acid-Binding Protein 1 (FABP1), FABP1 (gene 2168)
Briefly: LTEA_HepaRG_FABP1: Life Technologies and Expression Analysis (LTEA) Assay for Fatty Acid-Binding Protein 1 (FABP1) using HepaRG (AID 2283494). The method in brief: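 qRT-PCR readout of FABP1 transcript (normalized to three housekeeping genes) after 48 h chemical exposure of HepaRG cells; eight concentrations, half-log steps, max 100 uM, 0.5% DMSO vehicle; gain or loss fitted relative to DMSO baseline.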

Read-out in experiment [7]: Cytochrome P450 4A22 (Homo sapiens) (UniProt Q5TCH4)
As to the kind of experiment: LTEA_HepaRG_CYP4A22: Life Technologies and Expression Analysis (LTEA) Assay for Cytochrome P450 4A22 (CYP4A22) using HepaRG (AID 2283495). The method in brief:
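qRT-PCR of CYP4A22 mRNA (Fluidigm TaqMan, normalized to three housekeeping genes) after 48 h chemical exposure of HepaRG cells; 8-point half-log series, top 100 uM, 0.5% DMSO vehicle. Bidirectional curve fitting vs DMSO baseline.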

Read-out in experiment [8]: Cytochrome P450 7A1 (Homo sapiens) (UniProt P22680)
As to the kind of experiment: LTEA_HepaRG_CYP7A1: Life Technologies and Expression Analysis (LTEA) Assay for Cytochrome P450 7A1 (CYP7A1) using HepaRG (AID 2283496). In a few lines: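 Using 0.5% DMSO as vehicle and baseline, chemicals were tested in duplicate over an 8-point range from 100 uM on HepaRG cells for 48 h; qRT-PCR signals were normalised to ACTB, GAPDH and POLR2A.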

Read-out in experiment [9]: Glutathione S-Transferase (GSTA2), GSTA2 (gene 2939)
Briefly: LTEA_HepaRG_GSTA2: Life Technologies and Expression Analysis (LTEA) Assay for Glutathione S-Transferase (GSTA2) using HepaRG (AID 2283497). In a few lines: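 qRT-PCR readout of GSTA2 transcript, normalized to three housekeeping genes, fitted bidirectionally against 0.5% DMSO baseline. Differentiated HepaRG cells received compound for 48 h at 8 concentrations (top 100 uM, half-log steps).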

Read-out in experiment [10]: Glutamate-cysteine ligase catalytic (GCLC), GCLC (gene 2729)
Briefly: LTEA_HepaRG_GCLC: Life Technologies and Expression Analysis (LTEA) Assay for Glutamate-cysteine ligase catalytic (GCLC) using HepaRG (AID 2283498). The method in brief:
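HepaRG, 48 h exposure, 8-pt half-log series from 100 uM, 0.5% DMSO vehicle; TaqMan qRT-PCR for GCLC mRNA, housekeeping-normalized; bidirectional curve fit vs DMSO baseline.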

Read-out in experiment [11]: growth arrest and DNA damage 45 (GADD45G), GADD45G (gene 10912)
Briefly: LTEA_HepaRG_GADD45G: Life Technologies and Expression Analysis (LTEA) Assay for growth arrest and DNA damage 45 (GADD45G) using HepaRG (AID 2283499). The method in brief: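 Differentiated human HepaRG cells in serum-free induction medium were exposed for 48 h to 8 half-log concentrations up to 100 uM in 0.5% DMSO, in duplicate. GADD45G mRNA was measured by TaqMan qRT-PCR, normalised to ACTB, GAPDH and POLR2A, and fitted bidirectionally against DMSO.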

Read-out in experiment [12]: Glutamate-cysteine ligase regulatory (GCLM), GCLM (gene 2730)
As to the kind of experiment: LTEA_HepaRG_GCLM: Life Technologies and Expression Analysis (LTEA) Assay for Glutamate-cysteine ligase regulatory (GCLM) using HepaRG (AID 2283500). The method in brief: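 HepaRG, 48 h dosing, 100 uM top, half-log x8, 0.5% DMSO vehicle. Readout: GCLM mRNA by TaqMan qRT-PCR, housekeeping-normalized (ACTB/GAPDH/POLR2A). Curves fit bidirectionally vs DMSO baseline.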

Read-out in experiment [13]: Glutathione S-transferase M3 (GSTM3), GSTM3 (gene 2947)
Briefly: LTEA_HepaRG_GSTM3: Life Technologies and Expression Analysis (LTEA) Assay for Glutathione S-transferase M3 (GSTM3) using HepaRG (AID 2283501). In a few lines:
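Differentiated HepaRG cells in serum-free induction medium were exposed in duplicate for 48 h to 8 half-log concentrations up to 100 uM in 0.5% DMSO. GSTM3 mRNA was measured by TaqMan qRT-PCR, normalized to ACTB/GAPDH/POLR2A, and fitted bidirectionally versus DMSO.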

Read-out in experiment [14]: Heat shock 70 kDa protein 1 (HSPA1A), gene 3303
Briefly: LTEA_HepaRG_HSPA1A: Life Technologies and Expression Analysis (LTEA) Assay for Heat shock 70 kDa protein 1 (HSPA1A) using HepaRG (AID 2283502). In a few lines:
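HepaRG, 48 h exposure, 8-pt half-log CRC from 100 uM in 0.5% DMSO, duplicates. Readout: TaqMan qRT-PCR of HSPA1A mRNA, housekeeping-normalized (ACTB/GAPDH/POLR2A). Bidirectional fit vs 0.5% DMSO baseline.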

Read-out in experiment [15]: Hypoxia-inducible factor 1-alpha (Homo sapiens) (UniProt Q16665)
As to the kind of experiment: LTEA_HepaRG_HIF1A: Life Technologies and Expression Analysis (LTEA) Assay for Hypoxia-inducible factor 1 (HIF1A) Trancription factor using HepaRG (AID 2283503). The method in brief:
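Gain- or loss-of-signal HIF1A mRNA changes are fitted against a DMSO baseline. HepaRG cultures receive eight concentrations, highest 100 uM, for 48 h in serum-free induction medium with 0.5% DMSO.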

Read-out in experiment [16]: 3-Hydroxy-3-Methylglutaryl-CoA Synthase 2 (HMGCS2), HMGCS2 (gene 3158)
As to the kind of experiment: LTEA_HepaRG_HMGCS2: Life Technologies and Expression Analysis (LTEA) Assay for 3-Hydroxy-3-Methylglutaryl-CoA Synthase 2 (HMGCS2) using HepaRG (AID 2283504). In a few lines:
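Differentiated human HepaRG cells were exposed in duplicate for 48 h in serum-free induction medium to eight concentrations (top 100 uM, half-log steps, 0.5% DMSO). HMGCS2 mRNA was quantified by TaqMan qRT-PCR, normalised to ACTB, GAPDH and POLR2A, then fitted bidirectionally against DMSO.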

Read-out in experiment [17]: HGF (gene 3082)
Briefly: LTEA_HepaRG_HGF: Life Technologies and Expression Analysis (LTEA) Assay for Hepatocyte Growth Facto (HGF) using HepaRG (AID 2283505). The method in brief: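 Differentiated human HepaRG cells in serum-free induction medium were exposed in duplicate for 48 h to eight concentrations (top 100 uM, half-log steps, 0.5% DMSO). HGF mRNA was quantified by qRT-PCR, normalized to ACTB, GAPDH and POLR2A.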

Read-out in experiment [18]: Insulin Like Growth Factor 1 (IGF1), IGF1 (gene 3479)
As to the kind of experiment: LTEA_HepaRG_IGF1: Life Technologies and Expression Analysis (LTEA) Assay for Insulin Like Growth Factor 1 (IGF1) using HepaRG (AID 2283506). The method in brief:
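qRT-PCR readout of IGF1 mRNA, normalized to three housekeeping genes, after 48 h chemical exposure of HepaRG cells. Concentrations: 8-point half-log series, top 100 uM, 0.5% DMSO vehicle. Gain or loss fitted against DMSO baseline.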

Read-out in experiment [19]: Insulin-like growth factor-binding protein 1 (IGFBP1), IGFBP1 (gene 3484)
Briefly: LTEA_HepaRG_IGFBP1: Life Technologies and Expression Analysis (LTEA) Assay for Insulin-like growth factor-binding protein 1 (IGFBP1) using HepaRG (AID 2283508). The method in brief:
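Differentiated human HepaRG cells in serum-free induction medium were exposed in duplicate for 48 h to eight concentrations, top 100 uM with half-log dilutions, in 0.5% DMSO. Transcript levels came from qRT-PCR normalised to ACTB, GAPDH and POLR2A, fitted bidirectionally against DMSO.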

Read-out in experiment [20]: Interleukin 6 (IL6), IL6 (gene 3569)
Briefly: LTEA_HepaRG_IL6: Life Technologies and Expression Analysis (LTEA) Assay for Interleukin 6 (IL6) using HepaRG (AID 2283509). The method in brief: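 qRT-PCR read-out of IL6 transcript, normalized to three housekeeping genes, after 48 h chemical exposure of HepaRG cells; 8-point half-log series, top 100 uM, 0.5% DMSO vehicle. Bidirectional curve fitting against DMSO baseline.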

Sequence of Cytochrome P450 3A7 (Homo sapiens) (P24462 whole entry, looked up): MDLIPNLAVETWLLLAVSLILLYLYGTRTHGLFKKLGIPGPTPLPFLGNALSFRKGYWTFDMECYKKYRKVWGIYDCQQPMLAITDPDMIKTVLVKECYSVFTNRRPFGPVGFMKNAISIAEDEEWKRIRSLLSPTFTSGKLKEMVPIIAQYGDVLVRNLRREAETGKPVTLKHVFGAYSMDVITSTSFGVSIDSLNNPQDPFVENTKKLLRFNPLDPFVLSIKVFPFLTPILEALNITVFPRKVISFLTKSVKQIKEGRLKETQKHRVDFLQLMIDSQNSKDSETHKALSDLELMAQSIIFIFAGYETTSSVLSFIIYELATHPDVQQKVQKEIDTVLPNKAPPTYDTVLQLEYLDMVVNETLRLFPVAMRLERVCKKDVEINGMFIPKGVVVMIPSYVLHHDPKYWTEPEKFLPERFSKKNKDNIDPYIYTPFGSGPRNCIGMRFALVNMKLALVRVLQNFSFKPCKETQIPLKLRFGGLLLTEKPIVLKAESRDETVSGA
Sequence of Hypoxia-inducible factor 1-alpha (Homo sapiens) (Q16665 whole entry, looked up): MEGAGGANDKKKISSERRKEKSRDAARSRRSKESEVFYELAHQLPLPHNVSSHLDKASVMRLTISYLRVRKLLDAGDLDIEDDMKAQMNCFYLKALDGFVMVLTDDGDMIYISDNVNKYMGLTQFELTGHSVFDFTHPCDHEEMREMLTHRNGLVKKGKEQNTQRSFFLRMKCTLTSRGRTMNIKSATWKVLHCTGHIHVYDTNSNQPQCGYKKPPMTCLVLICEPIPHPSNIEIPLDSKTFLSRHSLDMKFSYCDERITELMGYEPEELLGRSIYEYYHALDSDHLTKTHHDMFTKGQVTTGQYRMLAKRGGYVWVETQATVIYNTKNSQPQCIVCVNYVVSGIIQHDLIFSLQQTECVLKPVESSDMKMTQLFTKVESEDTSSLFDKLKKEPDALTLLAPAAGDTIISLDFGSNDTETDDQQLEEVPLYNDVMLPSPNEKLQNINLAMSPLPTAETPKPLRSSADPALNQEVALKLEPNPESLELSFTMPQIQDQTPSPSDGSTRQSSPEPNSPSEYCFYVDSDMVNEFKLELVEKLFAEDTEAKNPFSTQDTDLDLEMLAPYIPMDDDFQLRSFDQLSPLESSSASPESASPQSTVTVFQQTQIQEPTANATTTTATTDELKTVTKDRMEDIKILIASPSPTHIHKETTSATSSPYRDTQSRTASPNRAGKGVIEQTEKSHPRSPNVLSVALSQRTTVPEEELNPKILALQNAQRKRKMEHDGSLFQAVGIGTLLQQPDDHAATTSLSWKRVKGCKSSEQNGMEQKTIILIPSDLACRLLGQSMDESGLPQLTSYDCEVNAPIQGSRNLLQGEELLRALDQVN

As a reminder, the AC50 is the concentration giving half of the maximal activity seen. On to `CCN1CCC2(CC1)COc1cc3c(cc12)N(C(=O)c1ccc(-c2ccc(-c4nnc(C)o4)cc2C)cc1)CC3`, for which the result in [1], in [3], in experiment [4], in [7], in experiment [8] and in experiment [13] was inactive. Moreover, in experiment [17], the outcome was inactive. For the same compound, the AC50 in experiment [2] was 11.9 µM (active); in [5], 16 µM (active); in [6], 21.9 µM (active); in experiment [9] it was 75.2 µM (active); in [10] it was 25.4 µM (active); in [11], 74 µM (active). The AC50 in experiment [12] is 26.8 µM (active); in experiment [14], 16.6 µM (active); in experiment [15], 27.7 µM (active); in experiment [16] it was 22.8 µM (active); in experiment [18] it was 14.5 µM (active); in [19], 13.4 µM (active). Also, in experiment [20], the AC50 was 16 µM (active).

With `Oc1cccc2cccnc12`, the compound was called inactive in experiment [1], in experiment [2], in experiment [3], in experiment [4], in [5] and in [6]. The call in experiment [7], in experiment [8], in experiment [9], in experiment [10], in experiment [11] and in experiment [12] was inactive. Besides, the outcome in experiment [13], in [14], in experiment [16], in [17], in [18] and in experiment [19] was inactive. Besides, the call in experiment [20] was inactive.

`CC(C)(c1ccccc1)c1ccc(O)c(C(C)(C)c2ccccc2)c1`: the AC50 is 29.4 µM (active) in experiment [1]; 72.1 µM (active) in [2]; 80.8 µM (active) in [4]; 48.7 µM (active) in experiment [6]; 70.4 µM (active) in experiment [7]; 58.2 µM (active) in [8]. In addition, the half-maximal activity concentration (AC50) was 50 µM (active) in experiment [12]; 50 µM (active) in experiment [14]; 90.2 µM (active) in experiment [15]; 71.5 µM (active) in experiment [16]; 50 µM (active) in [18]. Moreover, the outcome in experiment [3], in experiment [5], in [9], in [10], in experiment [11] and in experiment [13] was inactive. Besides, the call in experiment [17], in experiment [19] and in experiment [20] was inactive.

Consider `C=C(C)C(=O)[O][Sn]([CH2]CCC)([CH2]CCC)[CH2]CCC`, for which the compound was classed as inactive in experiment [2], in experiment [6], in experiment [9] and in [13]. Besides, the AC50 was 93.5 µM (active) in experiment [3]; 2.71 µM (active) in [4]; 4.68 µM (active) in experiment [5]; 4.01 µM (active) in [10]; 1.21 µM (active) in experiment [11]; 88.7 µM (active) in experiment [12]. For the same compound, the concentration at half-maximal activity (AC50) is 89.6 µM (active) in experiment [14]; 5.19 µM (active) in [15]; 2.69 µM (active) in [16]; 72 µM (active) in [17]; 1.2 µM (active) in [18]; 2.66 µM (active) in experiment [19]. The concentration at half-maximal activity (AC50) in experiment [20] is 3.28 µM (active).
